Source: the supplement of paper PMC12808144

Each compound was assayed on Mel-DCC-11-R (assay: cell viability relative to DMSO control (fraction of DMSO control); higher = less cytotoxic, active = 0.8 or less). Conditions: 1 µM; 120 h; vemurafenib co-treatment 0 µM.
Description: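 Same 315-drug TargetMol library at 1 µM in duplicate, 120 h, ATPlite luminescence normalised to DMSO controls, on the vemurafenib-resistant subline Mel-DCC-11-R cultured alone or with 8 µM vemurafenib co-treatment (Mel-DCC-11-R + V).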
In the case of CNC(=O)Oc1ccccc1OC(C)C [Propoxur], the cell viability is reported as 0.827 (inactive).
For Cl.Cn1c(CCCC(=O)O)nc2cc(N(CCCl)CCCl)ccc21 [Bendamustine hydrochloride], the cell viability was 0.822 (inactive).
With C[C@]12CC[C@H]3[C@@H](CC[C@@]45O[C@@H]4C(O)=C(C#N)C[C@]35C)[C@@H]1CC[C@@H]2O [Trilostane] the cell viability was 1.03 (inactive).

Same assay, conditions: 1 µM; 120 h; vemurafenib co-treatment 8 µM
In the case of CNC(=O)Oc1ccccc1OC(C)C [Propoxur], the cell viability is reported as 0.985 (inactive).
For Cl.Cn1c(CCCC(=O)O)nc2cc(N(CCCl)CCCl)ccc21 [Bendamustine hydrochloride], the cell viability was 1.04 (inactive).
C[C@]12CC[C@H]3[C@@H](CC[C@@]45O[C@@H]4C(O)=C(C#N)C[C@]35C)[C@@H]1CC[C@@H]2O [Trilostane] was tested, and the cell viability was 1.05 (inactive).
